# Screens (PubChem)
# Tgondii IFNg = T. gondii growth inhibition with IFN-gamma, primary screen, cell-based; Toxoplasma gondii growth in IFN-gamma-treated host cells; hits give low values; activity change, negative = inhibition, % (no concentration beside the values); 69,000 tested, 3.8% active; AID 1259416, 2018; in the data active = activity change below about -70%, passing the limit was not always enough;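 also: host cells are HeLa cells infected with Toxoplasma gondii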
# * = called active by the depositor; i = inactive; ! = not confirmed by another sample. Shown is part of a subset that was picked to be rich in hits.
SMILES,Tgondii IFNg
c1ccc(Cc2nc3ccccc3[nH]2)cc1,-16
Cc1nc(C(C)N(C)C(=O)NC2CCCC2)c(C)s1 (stereo not given),0
Cc1ccc(C(=O)N2CCC3(CC2)CC(CC(=O)NCC(C)C)c2ccccc2O3)o1 (stereo not given),-39
CCS(=O)(=O)N1CCCC2(CCCN2CCCc2ccccc2)C1 (stereo not given),-10
Cc1cc(=O)oc(C)c1C(=O)N1CCC(c2ccncc2)CC1,-2
COCCN1C(=O)CCc2cc(NS(=O)(=O)c3cccc(OC)c3)ccc21,1
COc1ccc(-c2nc(C)c(CCNS(=O)(=O)c3ccc(I)cc3)s2)cc1,i
Cc1ccc(N2CCO[C@H]3CN(C(=O)c4ccccn4)C[C@@H]32)nn1,1
COc1ccc(-c2nc3c(s2)CN(S(=O)(=O)c2c(C)cc(C)cc2C)CC3)cc1,5
COc1ccc(CN2C[C@@H]3CCCN3C[C@@H]2CCSC)cc1CN1CCOCC1,-7
COc1ccc2c(c1)NC1(CCN(C(=O)Cc3ccc(C)cc3)CC1)c1cccn1-2,12
COc1ccc(-c2cc(N)nc3[nH]ccc23)cc1C,-78*
CCOC(=O)c1cnn(C)c1NS(=O)(=O)c1ccc(Cl)cc1,-62
CC(C)(C)n1nc(-c2cccc3ccccc23)c2c(N)ncnc21,-76*!
c1ccc2c(N3CCOCC3)nc(N3CCOCC3)nc2c1,-4
COc1ccc(OCC(=O)N2CCC3(CC2)Nc2cc(OC)ccc2-n2cccc23)cc1,18
Cc1cc(CC(C)Nc2nc(CCN)nc3sc(C)c(C)c23)n[nH]1 (stereo not given),4
COc1ccc(-c2ccc([C@H]3[C@H](C#N)N(C(=O)NC(C)C)[C@H]3CO)cc2)cc1,-55
Cc1cc(C)cc(OCCCN(C)C(=O)c2nn(C)c(=O)c3ccccc23)c1,62
O=C(Nc1nnc(C2CCCCC2)s1)c1cn2cc(Cl)ccc2n1,12
Cc1ccc(NC(=O)c2c(O)c3cccnc3n(-c3ccc(F)cc3)c2=O)c(C)c1,60
Cc1nc2ccccc2n1CC(=O)NC(c1ccccc1)c1cccs1 (stereo not given),20
O=C1CC2(CCN(C(=O)c3ccno3)CC2)c2ccccc2N1,2
Fc1cccc(-c2ccc3c(C4CCCN4Cc4ccncc4)nnn3c2)c1 (stereo not given),23
Cc1ccc(C2(O)CCN(C(=O)c3cccc4c3OCC4)CC2)nc1,5
SMILES,Tgondii IFNg
CC(C)N(C)Cc1noc2c1CN(Cc1ccoc1)CC2,0
COc1cc(NS(C)(=O)=O)ccc1Cc1c2ccccc2nc2ccccc12,-83*
CC(=O)c1cc([N+](=O)[O-])c(Sc2ccc(F)cc2F)s1,-72*
Cc1cccc(-c2nnc(-c3nc(NCc4cccnc4)c4ccccc4n3)o2)c1,232
Cc1ccc(OCC(=O)NCCc2sc(-c3ccc(Cl)cc3)nc2C)cc1,-76*
Cc1cccc(-c2nn3c(c2-c2ccnc4ccc(C(N)=O)cc24)CCC3)n1,-78*
CCn1nc(C)c(NC(=O)CNCC2(C)CC(C)=NO2)c1C (stereo not given),88
COCCCNC(=O)Cn1ncc2c(N3CCC(C)CC3)ncnc21,61
CCS(=O)(=O)N1CCC2(CC1)OC(=O)C(C)=C2C(=O)Nc1ccc(Cl)c(Cl)c1,16
COCCC(=O)NC1CCC2(CCC(=O)N2Cc2ccncc2)CC1 (stereo not given),1
COc1ccc(-c2cc(-c3ccc(OC)cc3)nc(-c3ccc(C)o3)c2)cc1,37
c1ccc2c(c1)nc1c2ccc2[nH]onc21,-2
CCOc1ccc2oc(=O)cc(CN3CCN(Cc4nc(-c5cc(C)ccc5C)oc4C)CC3)c2c1,-38
O=C(COc1ccccc1)N1CCC2(CC1)Nc1ccc(Cl)cc1-n1cccc12,-84*
O=C(NC1(C#Cc2nccs2)CCCCC1)C1CCN(CCc2ccccn2)CC1,26
CCn1ncnc1-c1c(-c2ccccc2)ncn1CCCN1CCCC1=O,2
O=C(Nc1ccc(Br)cc1)Nc1ccc(-c2nc(-c3ccccc3)co2)cc1,-33
Cc1ccc(/C=C2\CNC/C(=C\c3ccc(C)cc3)C2=O)cc1,-86*
Cc1n[nH]c(C)c1CNC(=O)c1cc(C2CCCCC2)no1,23
O=C(O)c1ccccc1-c1nccn1CCc1cccc(F)c1,1
Cc1ccc(NC(=O)Cn2c(=O)ccc3cc(S(=O)(=O)N4CCCC4)ccc32)c(C)c1,71
Cc1ccc2[nH]c3c(=O)n(CCc4cnc[nH]4)cnc3c2c1,44
O=C(c1cccc(F)c1)N1C[C@H](OCc2cccnc2)[C@@H]2COC[C@@H]21,-10
O=C(Nc1ccc(-c2nc(-c3ccccc3)co2)cc1)c1cccc(F)c1,11
CC(=O)NCC1CCCN(Cc2ccc(C(=O)Nc3cnn(C)c3)cc2)C1 (stereo not given),6
SMILES,Tgondii IFNg
O=C(/C=C/c1cc(F)cc(F)c1)NCC1CCC2(CCN(Cc3cccnc3)CC2)O1 (stereo not given),-20
COc1ccc(OCC(=O)NCCc2sc(-c3ccc(Cl)cc3)nc2C)cc1,30
COc1ccccc1C1(NC(=O)CCc2cc(Cl)no2)CCCC1,33
NS(=O)(=O)c1ccc(NC(=O)c2ccc(-c3cc(Cl)ccc3Cl)o2)cc1,-100*
CC1c2ncc(COCC(=O)N3CCCC3)n2CCN1S(C)(=O)=O (stereo not given),-22
CCOc1ccc(S(=O)(=O)N2CCC(C(=O)NCCc3csc(-c4ccccc4)n3)CC2)cc1,-17
Cc1cc(NC(=O)N2CCC3(CC2)Nc2cc(F)ccc2-n2cccc23)ccc1Br,254
c1ccc(-c2csc3ncnc(NCc4ccccn4)c23)cc1,-74*
CCC(C)Nc1nc(-c2nnc(-c3cccc(C)c3)o2)nc2ccccc12 (stereo not given),-60
Clc1ccc(-c2nc(NC3CCCC3)c3ccccc3n2)cc1,55
C=C1SC(=Nc2cccc(OC)c2)N(C(=O)C(c2ccccc2)C2CCCC2)C1(C)C (stereo not given),-90*
Cc1cc(S(=O)(=O)Nc2ccc3c(c2)CCC(=O)N3CC(C)C)ccc1F,-97*
COc1ccc(Cl)cc1S(=O)(=O)N1CCc2nc(-c3ccccc3)sc2C1,-118*
Cc1ccc(CN2CC[C@H]3[C@H]2CCC(=O)N3Cc2csc(C)n2)o1,0
Oc1ccc([C@H]2COc3cc(O)ccc3C2)cc1,-73*!
O=S(=O)(c1ccccc1)n1cccc1CN1CCCC1c1ccccn1 (stereo not given),1
